Where “and” joins values, the source holds several entries; their conditions need not be identical. Equal values may be shown once. This is part of a sample that, as a whole, favours compounds with a hit. Of some 83,000 tested, about 20% had one in any assay.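 Assay: single dose, 48 h. Readout: percent growth (0 = no net growth; negative = cell death). Active: <10.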 Values without a mark were called inactive. Calls of active or inactive are those of the source.
How the values were obtained:
Assay in all cases: NCI-60 one-dose screen, 48 h (100 = growth as untreated, 0 = no growth, -100 = all killed)
[1] = tested on: HT29 colon; conditions: 10 µM unless noted
[2] = tested on: SNB-75 CNS; conditions: 10 µM unless noted
[3] = tested on: SNB-19 CNS; conditions: 10 µM unless noted
[4] = tested on: PC-3 prostate; conditions: 10 µM unless noted
[5] = tested on: SK-MEL-5 melanoma; conditions: 10 µM unless noted
[6] = tested on: UACC-62 melanoma; conditions: 10 µM unless noted
[7] = tested on: LOX IMVI melanoma; conditions: 10 µM
[8] = tested on: SK-MEL-28 melanoma; conditions: 10 µM unless noted
[9] = tested on: SK-MEL-2 melanoma; conditions: 10 µM unless noted
[10] = tested on: SN12C renal; conditions: 10 µM unless noted
[11] = tested on: UO-31 renal; conditions: 10 µM unless noted
[12] = tested on: TK-10 renal; conditions: 10 µM unless noted
[13] = tested on: ACHN renal; conditions: 10 µM unless noted
[14] = tested on: CAKI-1 renal; conditions: 10 µM unless noted
[15] = tested on: CCRF-CEM leukemia; conditions: 10 µM unless noted
[16] = tested on: MOLT-4 leukemia; conditions: 10 µM unless noted
[17] = tested on: EKVX NSCLC; conditions: 10 µM unless noted
[18] = tested on: A498 renal; conditions: 10 µM unless noted
[19] = tested on: U251 CNS; conditions: 10 µM unless noted

O=[N+]([O-])CC(O)c1ccccc1 (stereo unspecified)
growth [1]: 113%
growth [2]: 91.6%
growth [3]: 101%
growth [4]: 94.9%
growth [5]: 103%
growth [6]: 99.1%
growth [7]: 84.5%
growth [8]: 108%
growth [9]: 120%
growth [10]: 101%
growth [11]: 96.8%
growth [12]: 111%
growth [13]: 102%
growth [14]: 95.9%
growth [15]: 104%
growth [16]: 98.6%

CCOc1cc(F)c([N+](=O)[O-])cc1[N+](=O)[O-]
growth [2]: 64.5%
growth [4]: 66.4%
growth [5]: 76.7%
growth [6]: 78.2%
growth [7]: -44% (active)
growth [8]: 70.1%
growth [9]: 50.4%
growth [17]: 101%
growth [10]: 90.5%
growth [11]: 45.4%
growth [12]: 12.5%
growth [13]: 12.7%
growth [14]: 18.8%
growth [18]: 101%
growth [15]: 9.98% (active)
growth [16]: 9.18% (active)

Oc1ccc(Br)cc1Sc1cc(Br)ccc1O
growth [1]: 116%
growth [3]: 41.3%
growth [19]: 46.9%
growth [4]: 65.4%
growth [5]: 2.54% (active)
growth [6]: 7.3% (active)
growth [7]: 43.6%
growth [8]: 38.9%
growth [9]: 54.4%
growth [10]: 23.9%
growth [11]: 32.9%
growth [12]: 115%
growth [13]: 47.8%
growth [14]: 99.7%
growth [15]: 34.3%
growth [16]: 40.4%

COc1cccc2c1C(=O)c1c(O)c3c(c(O)c1C2=O)C[C@@](O)(C(=O)CO)C[C@@H]3OC1CC(OC(C)=O)C(OC(C)=O)C(C)O1 (stereo partly specified)
growth [1]: -59% (active)
growth [2]: -30.9% (active)
growth [3]: -8.8% (active)
growth [5]: -100% (active)
growth [6]: -87.8% (active)
growth [7]: -75.4% (active)
growth [8]: -8.16% (active)
growth [9]: -0.534% (active)
growth [17]: 30.5%
growth [10]: -6.25% (active)
growth [11]: -38.2% (active)
growth [13]: -92.2% (active)
growth [14]: -40.5% (active)
growth [18]: -19.1% (active)
growth [15]: -48.6% (active)
growth [16]: -53.2% (active)

S=C1NC2=C(COc3ccccc32)C(c2ccc(Cl)cc2)N1 (stereo unspecified)
growth [6]: -56.9% [100 µM] (active) and -100% [100 µM] (active)

O=C(O)c1cc2c(s1)C(=O)c1sccc1C2=O
growth [1]: 65.8%
growth [2]: -91.6% (active)
growth [3]: -2.34% (active)
growth [19]: 30.4%
growth [4]: 56.5%
growth [6]: 51%
growth [7]: -72.5% (active)
growth [9]: 15.5%
growth [17]: 101%
growth [10]: -46.9% (active)
growth [11]: -43.1% (active)
growth [12]: 115%
growth [13]: 80.1%
growth [14]: 107%
growth [18]: 103%
growth [15]: 42.5%
growth [16]: 72.3%

CC(C)(C)c1ccc(O)c(-c2ccccc2)c1
growth [1]: 107%
growth [3]: 121%
growth [19]: 96.3%
growth [4]: 95.2%
growth [5]: 116%
growth [6]: 103%
growth [7]: 103%
growth [8]: 119%
growth [17]: 103%
growth [10]: 109%
growth [11]: 110%
growth [12]: 99.5%
growth [13]: 102%
growth [14]: 86.7%
growth [18]: 121%
growth [15]: 97.1%
growth [16]: -54.2% (active)

COC1CC(C)C(OC)c2cc(O)cc(c2O)NC(=O)/C(C)=C/C=C\C(C)C(OC(N)=O)/C(C)=C\C(C)C1OC (stereo unspecified)
growth [1]: 5.88% (active)
growth [2]: 47.8%
growth [3]: 37.8%
growth [19]: 43.9%
growth [5]: -10.9% (active)
growth [6]: -27.6% (active)
growth [7]: 5.8% (active)
growth [9]: 39.4%
growth [17]: 41%
growth [10]: 30.3%
growth [11]: -70.9% (active)
growth [12]: 68%
growth [13]: 28.5%
growth [14]: 54.2%
growth [15]: -30.7% (active)
growth [16]: -23.4% (active)

O=C1C=CC(=O)N1c1ccccc1
growth [1]: 103%
growth [3]: 106%
growth [19]: 94.1%
growth [5]: 106%
growth [6]: 93.2%
growth [8]: 117%
growth [9]: 103%
growth [17]: 99.6%
growth [10]: 84.4%
growth [11]: 87.4%
growth [13]: -37.3% (active)
growth [18]: 105%
growth [16]: 42.2%

Cc1cc(N/N=C/c2ccccn2)nc2ccccc12
growth [1]: 20.3%
growth [3]: 24.6%
growth [19]: 4.92% (active)
growth [4]: 28.3%
growth [5]: -43.7% (active)
growth [6]: -46.5% (active)
growth [7]: 4.97% (active)
growth [8]: 18.1%
growth [9]: 50.2%
growth [10]: 17.4%
growth [11]: -8.77% (active)
growth [12]: 34.1%
growth [13]: 0.182% (active)
growth [14]: -8.9% (active)
growth [18]: 27.7%
growth [15]: 2.52% (active)
growth [16]: 5.97% (active)

CC1C(c2ccccc2)OCCN1C(=S)Nc1ccc(S(=O)(=O)N2CCCCC2)cc1 (stereo unspecified)
growth [1]: 87.5%
growth [2]: 100%
growth [4]: 97.7%
growth [5]: 88.7%
growth [6]: 88.9%
growth [7]: 58.9%
growth [8]: 108%
growth [9]: 104%
growth [10]: 96.1%
growth [11]: 94.5%
growth [12]: 116%
growth [13]: 96.4%
growth [14]: 36.4%
growth [18]: 99.3%
growth [15]: 81%
growth [16]: 99.5%
